More than one record can exist for a structure, and the calls need not agree. Calls of active or inactive are those of the source. How the source made its calls: active means hit-call score of the fitted dose curve at least 0.9, where 1 is the maximum; inactive means score below 0.9.
Experiment: ATG_NF_kB_CIS: Attagene CIS-FACTORIAL HepG2 Assay for human Nuclear Factor Kappa B (NF-kB) (AID 2282991)
Settings: HepG2 Attagene cis-factorial NF-kB reporter mRNA; actives raise or lower the signal
Method: ATG_CIS is a cell-based, multiplexed-readout assay that uses HepG2, a human liver cell line, with measurements taken at 24 hours after chemical dosing in a 24-well plate.ATG_NF_kB_CIS is one of 52 assay component(s) measured or calculated from the ATG_CIS assay. It is designed to make measurements of mRNA induction, a form of inducible reporter, as detected with fluorescence intensity signals by Reverse transcription polymerase chain reaction (RT-PCR) and Capillary electrophoresis technology.Data from the assay component ATG_NF_kB_CIS was analyzed into 1 assay endpoint. This assay endpoint, ATG_NF_kB_CIS, was analyzed with bidirectional fitting relative to DMSO as the negative control and baseline of activity. Using a type of inducible reporter, measures of mRNA for gain or loss-of-signal activity can be used to understand the reporter gene at the transcription factor-level as they relate to the gene NFKB1. Furthermore, this assay endpoint can be referred to as a primary readout, because this assay has produced multiple assay endpoints where this one serves a reporter gene function. To generalize the intended target to other relatable targets, this assay endpoint is annotated to the dna binding intended target family, where the subfamily is NF-kappa B.
Human liver HepG2 cells are transiently transfected with multiple reporter transcription units (MRTUs) in 6-well plates using FuGene 6 reagent (Roche; 3 ml FuGene/1 mg DNA). The MRTU constructs are regulated by a cis-regulating element (promoter). […] A major difference between the CIS and TRANS system is that in CIS activities of endogenous TFs are measured, whereas the TRANS assay evaluates changes in activities of exogenous, chimeric NR-Gal4 proteins. […] At the end of 24 hour incubation, total RNA was isolated using TriZol reagent (Invitrogen). The isolated RNA is then reverse-transcribed using oligo(dT) primer and Mo-MLV reverse transcriptase (Invitrogen) with DNAse I (Ambion) treatment for 30 min. The one-tenth of the produced cDNA was amplified by PCR using Taq DNA polymerase (Invitrogen) and two reporter sequence-specific primers. The PCR products were fluorescently labeled by primer extension with 6-arboxyfluorescein (6-FAM) 5'-labeled reporter sequence-specific primer (2 min at 95 C, 20 s at 68 C and 10 min at 72 C) and these products were digested with 5U of HpaI (New England Biolabs) for 2h at 37 C. The fragments were purified using Qiaquick PCR columns (Qiagen), analyzed on an ABI 3130xL genetic analyzer (Applied Biosystems) with peak positions identified by using a set of X-rhodamine (ROX)-labeled MapMarker1000 molecular weight standards (BioVentures). The raw capillary electrophoresis data was processed using Attagraph software (Attagene).
With `COc1nc(C)nc(NC(=O)NS(=O)(=O)c2ccccc2OCCCl)n1` the outcome was “inactive”. For `CC(C)(C)[C@@H](O)[C@@H](Cc1ccc(Cl)cc1)n1cncn1`, the outcome was “inactive”. For `COC(=O)c1ccccc1C(=O)O`, the outcome was “inactive”. With `CC(C)CCCCCCc1ccc(O)cc1` the outcome was “inactive” and the AC50 was 11.1 µM (active). In the case of `C[C@]12C[C@H](O)[C@H]3[C@@H](CCC4=CC(=O)CC[C@@]43C)[C@@H]1CC[C@@H]2C(=O)CO`, the outcome is reported as “inactive”. For `N#CSCSc1nc2ccccc2s1`, the AC50 was 3.07 µM (active) and the outcome was “inactive”. With `CCOC(=O)[C@H](C)Oc1ccc(Oc2nc3ccc(Cl)cc3o2)cc1` the outcome was “inactive”. In the case of `COC(=O)c1cccc(C)c1S(=O)(=O)NC(=O)Nc1nc(OCC(F)(F)F)nc(N(C)C)n1`, the outcome is reported as “inactive”. With `CCCCCCC(C)OC(=O)COc1nc(F)c(Cl)c(N)c1Cl` (configuration not stated) the outcome was “inactive”. With `O=C(O)C1(C(=O)Nc2ccc(Cl)cc2Cl)CC1` the outcome was “inactive”. In the case of `c1ccc2[nH]c(-c3cscn3)nc2c1`, the outcome is reported as “inactive”. In the case of `CC(C)(c1ccc(O)cc1)c1ccc(O)cc1`, the outcome is reported as “inactive” and the AC50 is reported as 56.9 µM (active). For `c1ccc(Nc2ccccc2)cc1`, the outcome was “inactive”. With `COC(=O)c1ccc(CNS(C)(=O)=O)cc1S(=O)(=O)NC(=O)Nc1nc(OC)cc(OC)n1` the outcome was “inactive”. For `CCNc1nc(N)nc(Cl)n1`, the outcome was “inactive”. With `C#C[C@]1(O)CC[C@H]2[C@@H]3CCC4=CC(=O)CC[C@@H]4[C@H]3CC[C@@]21CC` the outcome was “inactive”. For `CCCCOC(=O)C(C)Oc1ccc(Oc2ccc(C(F)(F)F)cn2)cc1` (configuration not stated), the outcome was “inactive”. In the case of `CCC(C)OC(=O)N1CCCCC1CCO` (configuration not stated), the outcome is reported as “inactive”. With `O=C(Nc1ccc([N+](=O)[O-])cc1Cl)c1cc(Cl)ccc1O` the AC50 was 1.17 µM (active). For `CCCCOCCOCCOCc1cc2c(cc1CCC)OCO2`, the outcome was “inactive”. In the case of `CCSC(=O)N(CC(C)C)CC(C)C`, the outcome is reported as “inactive”. With `CCCN(CCC)c1c([N+](=O)[O-])cc(C(F)(F)F)c(N)c1[N+](=O)[O-]` the AC50 was 50 µM (active). For `O=C(c1ccc(O)cc1O)c1ccc(O)cc1O`, the outcome was “inactive”. With `COC(=O)c1c(Cl)nn(C)c1S(=O)(=O)NC(=O)Nc1nc(OC)cc(OC)n1` the outcome was “inactive”. For `CCN(Cc1c(F)cccc1Cl)c1c([N+](=O)[O-])cc(C(F)(F)F)cc1[N+](=O)[O-]`, the outcome was “inactive”. For `CCOC(=O)C(C)Oc1ccc(Oc2nc3ccc(Cl)cc3o2)cc1` (configuration not stated), the outcome was “inactive”. In the case of `COC(=O)c1ccccc1S(=O)(=O)NC(=O)Nc1nc(OC(F)F)cc(OC(F)F)n1`, the outcome is reported as “inactive”. In the case of `O=C(c1ccccc1)C1CCCCC1`, the outcome is reported as “inactive”. In the case of `CCC(O)=C1C(=O)CC(C(=O)O)CC1=O` (configuration not stated), the outcome is reported as “inactive”. For `CCCCOC(=O)[C@@H](C)Oc1ccc(Oc2ccc(C(F)(F)F)cn2)cc1`, the outcome was “inactive”. With `CCCCC(CC)CN1C(=O)C2C3C=CC(C3)C2C1=O` (configuration not stated) the outcome was “inactive”. For `CCCOC(=O)c1ccc(C(=O)OCCC)nc1`, the outcome was “inactive”. For `C[C@]12CC[C@@H]3c4ccc(O)cc4C[C@@H](CCCCCCCCCS(=O)CCCC(F)(F)C(F)(F)F)[C@H]3[C@@H]1CC[C@@H]2O` (some centres not stated), the outcome was “inactive”. In the case of `CCOC(=O)NCCOc1ccc(Oc2ccccc2)cc1`, the outcome is reported as “inactive”.
